Test results as given in PubChem BioAssay AID624391 (National Center for Advancing Translational Sciences (NCATS), 2012).
Active and inactive are the calls of the source. Calls come from the whole dose curve; as a rule, active = well fitted curve in the direction sought with a large enough effect; inactive = no such curve, though single readings can be large or run the other way.

molecular target: Pyruvate kinase PKM (Homo sapiens) (UniProt P14618); experiment: qHTS for Activators of Human Muscle Isoform 2 Pyruvate Kinase: Extended Characterization for Probe 2; conditions: purified hPK-M2, Kinase-Glo ATP luminescence, 1 h
Description: Human pyruvate kinase muscle 2 (hPK-M2) enzyme was supplied as a highly purified (>95% pure) preparation from Harvard Medical School and assayed for its ability to generate ATP from ADP using phosphoenolpyruvate (PEP) as a substrate. ATP generation was detected in a coupled reaction by luciferase-mediated luminescence, an ATP-dependent process. […] The enzyme was assayed at an intermediate level of activity to screen for both inhibitors and activators. NIH Chemical Genomics Center [NCGC] NIH Molecular Libraries Probe Centers Network [MLPCN] MLPCN Grant: MH085679 Assay Submitter (PI): Matthew G. Vander Heiden, Harvard Medical School
Three uL of substrate mix (at r.t.) in assay buffer (50 mM Imidazole pH7.2, 50 mM KCl, 7 mM MgCl2, 0.01% Tween 20, 0.05% BSA) was dispensed into white solid bottom 1,536 well microtiter plates so that the final concentrations of substrates in the assay were 0.1 mM ADP and 0.5 mM PEP. 23 nL of compound were delivered by a pin tool and 1 uL of enzyme mix (final concentration of 0.1 nM) in assay buffer (4 degree Celsius) was added. Plates were incubated at room temperature for 1 hour. Two uL of detection mix (Kinase-Glo, Promega; at 4 degree Celsius protected from light) was added and luminescence read by a ViewLux (Perkin Elmer) at 1 second exposure/plate. Data were normalized to the uninhibited (column 3) and AC100 inhibition (no enzyme in column 2). To monitor activation, the first column contained a titration of the activator, NCGC00031955-03 (16-point 1:2 dilutions in duplicate starting at 57 uM) and the first 16 rows of column 4 contained 57 uM of NCGC00031955-03.

Sequence of Pyruvate kinase PKM (Homo sapiens) (P14618 whole entry, looked up, canonical isoform): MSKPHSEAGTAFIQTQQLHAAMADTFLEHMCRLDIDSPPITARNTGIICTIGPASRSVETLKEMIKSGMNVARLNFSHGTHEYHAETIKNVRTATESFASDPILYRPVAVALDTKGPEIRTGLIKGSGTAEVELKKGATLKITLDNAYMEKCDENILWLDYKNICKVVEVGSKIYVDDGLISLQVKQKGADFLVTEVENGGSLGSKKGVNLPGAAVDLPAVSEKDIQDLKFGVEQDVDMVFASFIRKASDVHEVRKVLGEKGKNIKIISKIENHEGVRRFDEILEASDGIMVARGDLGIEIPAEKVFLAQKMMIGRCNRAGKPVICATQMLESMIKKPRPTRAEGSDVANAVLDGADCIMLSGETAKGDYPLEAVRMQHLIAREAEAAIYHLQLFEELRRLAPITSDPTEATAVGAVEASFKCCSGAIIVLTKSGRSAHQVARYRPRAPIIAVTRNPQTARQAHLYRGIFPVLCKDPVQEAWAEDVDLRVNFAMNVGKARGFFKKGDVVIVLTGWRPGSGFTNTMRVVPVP

Potency, active:
O=S(=O)(c1ccc2c(c1)OCCO2)N1CCN(S(=O)(=O)c2c(F)cccc2F)CC1 81.9 nM, COc1cccc(Cn2ncc3c4sc(S(C)=O)cc4n(C)c3c2=O)c1 (stereo not drawn) 73 nM, Cc1ccc(NS(=O)(=O)c2ccc3c(c2)CCC(=O)N3)cc1C 163 nM
